Experimental findings from PubChem BioAssay AID504444 (National Center for Advancing Translational Sciences (NCATS), 2011) are described below.

In all, about 360,000 compounds went through this assay and about 7,500 (2.1%) were called active. Inconclusive results (about 20%) are left out. Calls come from the whole dose curve; as a rule, active = well fitted inhibition curve with a large enough effect; inconclusive = small, poorly fitted or top-dose-only effect, or effect the other way; inactive = flat fitted curve, though single readings scatter. The sample as a whole holds a higher share of actives than the screen did.
% is set by controls: 0 for no effect and ±100 for the full control effect; potency is the fitted concentration of half-maximal effect.

The assay in a line: Nrf2 qHTS screen for inhibitors. Note: nearly all actives have a fitted effect of over 60% in size. Conditions: A549 ARE-Fluc reporter, luciferase luminescence, 18-24 h; series mostly up to 46 µM; activity change, negative = inhibition: at the top concentration. Summed up:
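Cells were seeded and rested 2 h, then exposed to compounds for 18-24 h. CellTiter-Fluor was read first as a viability measure. BugLite was added 15 min before the final luminescent read of ARE-luciferase activity in A549 cells.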
Regarding `O=C1OCC2=C1C(c1ccc(Cl)cc1)c1cc3c(cc1O2)OCO3` (centres undefined), the “activity change, negative = inhibition” value was -8.02% (inactive). Still for that read-out and setting: the result for `Cc1ccc(S(=O)(=O)n2nc(-c3ccc(Cl)cc3)nc2NCc2ccccc2)cc1` reads 11.6% (inactive); that for `Cc1ccc(C)n1-c1nnc(N2CCC(C(=O)NCc3ccc(F)cc3)CC2)s1`, 0.0316% (inactive). For the compound `O=C(CNC(=O)c1ccc(Cl)c(C(F)(F)F)c1)OC(C(=O)Nc1cc(C(F)(F)F)ccc1Cl)c1ccccc1` (centres undefined), the “activity change, negative = inhibition” value was 17% (inactive). As to `Cc1cccc(NC(=O)c2cccc(C(F)(F)F)c2)c1`, the “activity change, negative = inhibition” value was 9.33% (inactive). Same read-out and setting: the result for `Cc1cccc(NC(=O)CN(c2ccc(C(C)C)cc2)S(=O)(=O)c2c(C)nn(C)c2C)c1C` reads -22.6% (inactive). Regarding `NC(=O)CC(NC(=O)Cc1ccc(Br)cc1)c1ccc(NC2CC3CCC2C3)c([N+](=O)[O-])c1` (centres undefined), the Potency is 18.4 µM (active).

For the compound `CCOc1ccc(NC(=O)CN2CCN(CC(=O)Nc3ccc(OC)cc3)CC2)cc1`, the “activity change, negative = inhibition” value is 17.4% (inactive). On the same count and under the same terms, next, `CCCn1c(NCc2ccc(N(CC)CC)cc2)nc2ccccc21`: 1.93% (inactive); `COc1ccc(-c2csc(N3CCN(Cc4ccc5c(c4)OCO5)CC3)n2)cc1`: -26.4% (inactive). `CC(=O)c1cccc(Nc2ccc3cc(S(=O)(=O)N4CCC(C)CC4)ccc3n2)c1`: the Potency is 20.6 µM (active). Turning to `O=S(=O)(c1ccc2c(c1)OCCO2)N1CCN(S(=O)(=O)c2cc(F)ccc2F)CC1`, the “activity change, negative = inhibition” value is 4.79% (inactive). `COc1ccc(CC(=O)Nc2ccc3c(c2)CCC3)cc1S(=O)(=O)N1CCOCC1`: the “activity change, negative = inhibition” value is -17% (inactive). On to `CCOc1ccc2nc(NC(=O)c3cc([N+](=O)[O-])ccc3N3CCOCC3)sc2c1`, for which the “activity change, negative = inhibition” value is -23.6% (inactive). Still for that read-out and setting: next, `CCN(CC)S(=O)(=O)c1ccc(N2CCCC2)c(NC(=O)c2ccc([N+](=O)[O-])o2)c1`: -12.4% (inactive); `COc1cc(C(=O)NNC(=O)c2ccc(S(=O)(=O)N3CCCCC3)cc2)cc(OC)c1OC`: -3.74% (inactive); `COc1ccc(C(=O)NC2CC(C)(C)Cc3c2cnn3-c2ccccc2C)o1` (centres undefined): 13.2% (inactive).

On to `COc1cccc(Cn2c(SCc3ccc(C(=O)N4CCC(C)CC4)cc3)nc3ccncc32)c1`, for which the Potency is 20.6 µM (active).

Consider `NC(=O)C1CCN(C(=O)c2cc(S(=O)(=O)N3CCN(c4ccccc4)CC3)ccc2Cl)CC1`, for which the “activity change, negative = inhibition” value was -14.7% (inactive). On the same count and under the same terms, next, `COc1cc(OC)c(C(=O)OCC(=O)N2CC(=O)Nc3ccccc32)cc1OC`: 0.599% (inactive). On the same count and under the same terms, next, `CCC(=O)N1CCc2cc(Br)cc(S(=O)(=O)CCC(=O)NCCc3ccc(OC)c(OC)c3)c21`: 5.45% [at 9.27 µM] (inactive); `COc1ccc(NS(=O)(=O)c2cc(NC(=O)/C=C/c3cc(OC)c(OC)c(OC)c3)ccc2N2CCCCC2)cc1`: -12.4% (inactive).

For `O=C(NCCNc1ccc([N+](=O)[O-])cc1Cl)c1ccccc1F`, the Potency is 16.4 µM (active). `CCc1ccc(CN(C)Cc2nc(Cc3ccccc3)no2)nc1`: the “activity change, negative = inhibition” value is 0% (inactive).

Turning to `COc1ccc(CCNC(=O)CSc2nc3[nH]ncc3c(=O)n2-c2cccc(C(F)(F)F)c2)cc1OC`, the “activity change, negative = inhibition” value was -14.3% (inactive). On to `CCc1c(SCCC(=O)O)nc2ccccc2c1C`, for which the “activity change, negative = inhibition” value was -7.59% (inactive). As for `O=c1c([N+](=O)[O-])cccn1Cc1ccc(F)cc1Cl`, the Potency is 25.9 µM (active).

Take `CCOc1cc(N2CCOCC2)c(OCC)cc1NC(=O)COc1cccc2cccnc12`: the Potency is 20.6 µM (active).

`Cc1ccc(C(=O)Nc2cc3c(cc2N2CCCC2)n(C)c(=O)c(=O)n3C)cc1`: the “activity change, negative = inhibition” value is -16.1% (inactive). On the same count and under the same terms, next, `CCc1ccnc(NC(=O)Nc2ccc(OCc3ccccc3)cc2)c1`: -9.72% (inactive). Same read-out and setting: next, `COc1ccc(C(=O)OCC(=O)N2CC(=O)Nc3ccccc32)cc1Br`: -7.14% (inactive); `CC(Nc1ccc([N+](=O)[O-])cc1[N+](=O)[O-])c1ccccc1` (centres undefined): -22.7% (inactive). The same measure, in the same setting: next, `CCOc1ccccc1NC(=O)Cn1nnc(C(=O)Nc2ccc(C)c(C)c2)c1N`: 5.62% (inactive). Take `CCc1ccc(CN(C)C(=O)CCc2nnc(-c3ccc(-c4ccccc4)cc3)o2)nc1`: the Potency was 18.4 µM (active). `CC(NC(=O)c1ccccc1)C(=O)OCC(=O)Nc1cccc(S(=O)(=O)N2CCCC2)c1` (centres undefined): the “activity change, negative = inhibition” value was -4.58% (inactive). In the case of `O=C(CN1CCCSc2ccccc21)N1CCN(S(=O)(=O)c2ccccc2)CC1`, the “activity change, negative = inhibition” value is -12.5% (inactive). As to `CCOc1ccc(CCNC(=O)c2cc3c(=O)n(C)c4ccccc4c3n2C)cc1`, the “activity change, negative = inhibition” value was -11.9% (inactive).

`CCCCNc1nc2c(c(=O)[nH]c(=O)n2C)n1CCOc1ccccc1`: the “activity change, negative = inhibition” value is -19.7% (inactive). Turning to `Cc1cccc(N=C2NN=C(c3c[nH]c4ccccc34)CS2)c1`, the “activity change, negative = inhibition” value was 9.67% (inactive). The same measure, in the same setting: next, `CCN(CCCNC(=O)CSc1cc(=O)n(C)c2cc(Cl)ccc12)c1cccc(C)c1`: 0.522% (inactive); `CN(C)C(=O)CCc1ccc2c3c([nH]c2c1)[C@]1(C)[C@@H](C(=O)N2CCCCC2)C[C@H](CC(=O)NCCC2=CCCCC2)C(=O)N1CC3`: -13.1% (inactive).

Consider `O=C(NC(Nc1nc2ccc([N+](=O)[O-])cc2s1)(C(F)(F)F)C(F)(F)F)c1ccccc1`, for which the Potency is 2.59 µM (active).

Regarding `N#CC1=C(N)Oc2cc(N)ccc2C1c1ccccc1` (centres undefined), the “activity change, negative = inhibition” value is -15.3% (inactive). Take `CCNS(=O)(=O)c1ccc(CCC(=O)N2CCN(c3cc(Cl)ccc3C)CC2)cc1`: the Potency was 8.2 µM (active). Consider `CCS(=O)(=O)N1CCCC(C(=O)NCc2ccc(C)cc2)C1` (centres undefined), for which the “activity change, negative = inhibition” value is -11% (inactive). Turning to `Cc1ccc(C)n1-c1nnc(N2CCC(C(=O)NCc3ccccc3Cl)CC2)s1`, the “activity change, negative = inhibition” value was 4.84% (inactive). On the same count and under the same terms, the result for `CCOc1ccccc1NC(=O)c1ccc2c(c1)CCN2S(=O)(=O)c1ccc(C)cc1` reads 14.1% (inactive). For the compound `COc1ccc(N2CCN(C(=O)CSCc3nc(-c4ccccc4Cl)oc3C)CC2)cc1`, the Potency is 1.84 µM (active). Take `Cc1ccc(CN(C(=O)c2ccccc2[N+](=O)[O-])c2ccccn2)cc1`: the “activity change, negative = inhibition” value is 0.431% (inactive).
